Source: PubChem
IDE cell activ = boosts human insulin-degrading enzyme activity in HEK cells; actives 0.073% (n = 340,000); AID 493087; FAbeta-B cleavage, fluorescence polarization; 0% vehicle, 100% cell-free pure enzyme wells; activation, % at 5.96 µM;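 active means activation above the mean of all tested compounds plus 3 SD, set per screening campaign, cut at about 17% in these data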
PfM18AAP inh = blocks P. falciparum M18 aspartyl aminopeptidase; recombinant PfM18AAP, H-Glu-NHMec fluorogenic cleavage; AID 1822; inhibition, % at 7.35 µM; actives 1.2% (n = 290,000);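 active means inhibition above the campaign mean inhibition over all tested compounds plus 3 SD, cut at about 28% in these data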;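 further: 0% = plate median of test compound wells and 100% = 2 mM ZnCl2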
PolyA inh = inhibitors of polyadenylation in S. cerevisiae; S. cerevisiae SKY197-pL101 polyadenylation reporter, beta-gal luminescence; efflux-impaired pdr1/pdr3 knockout yeast; score 100 = 6 SD above DMSO; activity score, % at 12 µM; actives 0.02% (n = 300,000);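 active means lowest replicate activity score at least 50, where 100 means six control SD above control mean; inconclusive means lowest score under 50 but half or more replicates reach 50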;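 further: yeast exposed to compound for 9 h at 30 °C; higher score means more reporter readthrough which indicates perturbed polyadenylation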
IDE cell inh = cellular human IDE inhibition; P14735; HEK cells, FAbetaB cleavage, fluorescence polarization; inhibition, % at 5.59 µM; actives 0.41% (n = 320,000);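 active means percent inhibition above the average of all tested compounds plus 3 SD, set per screening campaign, cut at about 16% in these data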;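 further: IDE supplied by intact live HEK cells; FP after avidin binding of uncleaved biotin substrate so inhibition keeps polarization high; 0% = DMSO wells and 100% = 60 µM reference IDE inhibitor Ii1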
CaV13 FRET inh = Disruptors of the CACNA1D IQ motif to Ca2+-dependent inactivation inhibitor domain association, primary screening, Förster resonance energy transfer in intact living …; HEK cells, CFP/YFP FRET ICDI-IQ, plate reader, 10 min; percent FRET-ratio fall versus neutral wells; inhibition, % at 12.3 µM; actives 0.098% (n = 340,000); AID 743397;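 active means mean replicate inhibition of at least 30% and at least 1% of replicates passing that level; inconclusive means only one of the two criteria is met; inactive means neither criterion is met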;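 further: 0% = median of the neutral control wells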
ALR inh = blocks human ALR sulfhydryl oxidase activity. inhibition, % (test concentration not listed). actives 3.8% (n = 290,000). P55789. purified ALR, DTT oxidation, H2O2 HRP-luminol luminescence;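 active means mean replicate inhibition above about 79%, with every replicate also reaching it, limit read from the data; inconclusive means only one of the two criteria met; inactive means mean below limit and not every replicate reaching it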
Target sequence (P55789 whole entry, looked up): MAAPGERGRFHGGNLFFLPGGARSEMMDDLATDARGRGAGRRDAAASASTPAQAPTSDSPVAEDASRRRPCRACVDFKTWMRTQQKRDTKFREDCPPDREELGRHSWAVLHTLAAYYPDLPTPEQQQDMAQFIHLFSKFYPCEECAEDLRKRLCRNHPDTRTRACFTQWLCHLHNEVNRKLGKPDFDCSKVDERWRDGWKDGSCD
IDE inh confirm = confirmation of human insulin-degrading enzyme inhibitors in cells | shares compounds with IDE cell inh | HEK cells, FAbetaB cleavage, fluorescence polarization | inhibition, % at 5.59 µM | actives 51% (n = 1,200);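 active means mean inhibition across triplicate wells above the cutoff set by the earlier primary insulin-degrading enzyme screen, cut at about 16% in these data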;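 further: 0% = DMSO wells and 100% = 60 µM reference IDE inhibitor Ii1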
HEK cytotox = kills HEK cells in IDE inhibitor counter-screen; actives 28% (n = 1,200); AID 449730; inhibition, % at 5.59 µM; HEK293 cytotoxicity, ATP luminescence; shares compounds with IDE cell inh; in the data active means inhibition above about 22%;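 further: 0% = vehicle wells and 100% = reference cytotoxic drug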
Starred values were filed as active, the others as inactive; ? = inconclusive; nt = not tested or not shown. A selection: hits, their analogues and other compounds. The true share with any hit is near 4.1%.

SMILES	IDE cell activ	PfM18AAP inh	PolyA inh	IDE cell inh	CaV13 FRET inh	ALR inh	IDE inh confirm	HEK cytotox
Cc1cc(C)c([N+](=O)[O-])cc1NCC(=O)N1CCN(c2ccccc2)CC1	-10	7	-9	22*	0	10	7	3
CCOCCCNC(=O)C1(O)c2cc(Br)ccc2NC(=O)N1c1ccc(OCC)cc1 (stereo not drawn)	6	7	11	3	-5	-25	nt	nt
N=c1oc2c3c4c(cc2cc1C(=O)Nc1ccccc1)CCCN4CCC3	-30	7	-6	51*	nt	-9	26*	21
N#CC1=C(S)N=C(N)C(c2nc(-c3ccccc3)cs2)C12CCCC2 (stereo not drawn)	-10	-12	0	20*	nt	3	9	6
COc1ccc(O)c(C(=O)c2coc(=N)c(C(=O)Nc3ccc(SC(F)F)cc3)c2)c1	-22	3	-1	20*	-10	4	38*	24*
CN(C)c1nc(N)nc2c1ncn2C1OC(CO)CC1O (stereo not drawn)	nt	nt	nt	nt	-12	nt	nt	nt
CC(=Nc1ccccc1O)c1sc2ccccc2c1O	-89	23	11	84*	-5	92*	96*	10
Cn1c(SCC(=O)NCCc2ccc(S(N)(=O)=O)cc2)nc2ccccc2c1=O	-56	-1	15	41*	1	-17	9	8
Cc1ccccc1-n1c(SCc2csc(Nc3ccccc3)n2)nnc1-c1cccnc1	-13	7	-14	21*	-2	-5	7	20
Nc1c(C(=O)N/N=C/c2ccc(Cl)cc2)cnn1-c1ccccc1	-3	0	-8	18*	-4	4	2	9
COC(=O)CN1C(=O)COc2ccc(S(=O)(=O)N3CCCCC3)cc21	nt	nt	nt	nt	-6	nt	nt	nt
NNC(=O)c1ccc([N+](=O)[O-])c(CS(=O)(=O)c2ccc(Cl)cc2)c1	-4	-16	-6	-5	-2	-6	nt	nt
Cc1cccc(Nc2cnn(C34CC5CC(CC(CC(=O)O)(C5)C3)C4)c(=O)c2Cl)c1	-13	0	-4	21*	-9	1	12	6
CCCCC(=O)N1CCN(c2nc3ccc(Br)cc3s2)CC1	-22	-1	-20	25*	-7	-4	8	42*
COc1ccccc1C(C)NC(=O)CCC(=O)N1CCN(S(=O)(=O)c2ccc(Cl)cc2)CC1 (stereo not drawn)	3	nt	nt	nt	-5	nt	nt	nt
COCCN1C(=O)/C(=C/c2ccc(N3CCCC3)cc2C)SC1=S	-25	16	nt	49*	-5	-5	57*	15
COc1cc2c(cc1NC(=O)CSc1nc3ccc(C)cc3[nH]1)oc1ccccc12	nt	1	2	-2	nt	-4	nt	nt
COc1cc(C2C(C#N)=C(N)Oc3cc(N(C)C)ccc32)cc2c1OCO2 (stereo not drawn)	-20	30*	-21	19*	nt	7	15	67*
O=C(Nc1ccc(N2CCN(c3ccc(C(F)(F)F)cn3)CC2)nc1)c1cccs1	-19	2	14	17*	-5	-13	7	31*
C=CCN1C=CC(=CC=C(C#N)C#N)C=C1	-29	-4	-16	23*	-5	99*	41*	5
O=C(O)Cn1c(=O)c2cccn2c2ccccc21	5	5	-6	5	-2	-7	nt	nt
CCOC(=O)c1sc(Nc2nc3c(OC)cccc3s2)nc1C	-7	2	-1	17*	-4	-4	7	12
COc1cc(/C=C(\C#N)c2[nH]nc(N)c2C#N)cc(OC)c1O	-73	11	-22	84*	-5	50	166*	9
CCc1nnc(NC(=O)CSc2nc3c(c(=O)n2C)SC(C)C3)s1 (stereo not drawn)	-30	4	8	17*	-3	-28	11	5
O=C(C1=NN(c2ccccc2)C2C(=O)N(c3cccc(Cl)c3)C(=O)C12)c1ccccc1 (stereo not drawn)	-23	5	nt	31*	-41	40	28*	11
SMILES	IDE cell activ	PfM18AAP inh	PolyA inh	IDE cell inh	CaV13 FRET inh	ALR inh	IDE inh confirm	HEK cytotox
CC(=O)Nc1ccc(S(=O)(=O)NNC(=O)c2ccc([N+](=O)[O-])cc2)cc1	5	21	-8	0	2	72	nt	nt
CCOC(=O)C1CCCN(C2=NC(=O)/C(=C/c3ccc(N(C)C)cc3)S2)C1 (stereo not drawn)	-34	-2	?	52*	-71	100*	43*	7
COC(=O)c1cc(NC(=O)CSc2nnc(CN3CCOCC3)n2C)ccc1Cl	-24	-11	7	21*	nt	-4	12	17
Cc1c(C(=O)Nc2ccc(-c3nnc4n3CCCCC4)cc2)oc2c1ccc1ccccc12	-12	-4	-1	23*	-3	5	13	39*
CC(C)c1ccc(NC(=O)CSc2nnc(CN3CCOCC3)n2C)cc1	-27	-1	0	17*	-3	98*	13	15
COc1cc(/C=C/C(=O)O)cc(Br)c1O	7	18	-25	1	-5	65	nt	nt
O=C(CSc1nc(-c2ccc(F)cc2)cc(C(F)(F)F)n1)NCc1ccco1	1	-1	-16	4	-4	-12	nt	nt
Fc1ccc(N2CCN(C(=S)NCc3ccco3)CC2)cc1	-1	-1	-7	-1	9	42	nt	nt
Cc1cc(/C=C(\C#N)C(=O)NC2CCCCCC2)c(C)n1C	2	-2	-12	-1	-78	8	nt	nt
CCOc1cccc2sc(Nc3nc4ccc(NC(C)=O)cc4s3)nc12	-28	0	-17	32*	-3	2	15	89*
O=c1[nH]c(/C=C/c2ccccc2Cl)c([N+](=O)[O-])c(=O)[nH]1	4	2	-18	nt	-2	1	nt	nt
CCOC(=O)N1CCC(NC(=O)CCc2c(C)nc3c(c(C)nn3C(C)(C)C)c2C)CC1	-3	1	-1	1	-6	nt	nt	nt
COc1cc(/C=C/C(=O)C2C(=O)C=C(C)OC2=O)cc(OC)c1O (stereo not drawn)	-12	31*	-13	24*	-6	99*	35*	13
N#C/C(=C\c1ccc(N2CCOCC2)o1)C(=O)NC1CCCCC1	-37	7	-17	46*	-2	79*	48*	17
Cc1ccc(C(=O)OCC(=O)NC(C)c2ccccc2)cc1C (stereo not drawn)	0	nt	nt	3	-5	-1	nt	nt
Cc1ccc(OC(C)C(=O)Nc2ccc3c(c2)n(C)c(=O)n3C)c(C)c1 (stereo not drawn)	3	-2	-8	nt	-20	34	nt	nt
O=C(c1cccc(N2C(=O)C3C4C=CC(C4)C3C2=O)c1)N1CCN(c2ccccc2Cl)CC1 (stereo not drawn)	-8	-8	-3	12	-5	21	nt	nt
